Reference: the supplement of paper PMC11732987, “Enantioselective OTUD7B fragment discovery through chemoproteomics screening and high-throughput optimisation” (Communications Chemistry, 2025)

Columns and labels:
Test in all cases: log2 ratio of Biotin-Ahx-Ub-VS probe labelling (fragment/DMSO); higher = less target engagement (more negative = stronger competition), active = hit call of the paper (q ≤ 0.05, log2 ratio ≤ -1)
Settings in all cases: compound concentration: 200 uM; treatment time: 3 h
ALG13 = target: T1, ALG13 (UniProt Q9NP73)
T1 sequence (whole entry): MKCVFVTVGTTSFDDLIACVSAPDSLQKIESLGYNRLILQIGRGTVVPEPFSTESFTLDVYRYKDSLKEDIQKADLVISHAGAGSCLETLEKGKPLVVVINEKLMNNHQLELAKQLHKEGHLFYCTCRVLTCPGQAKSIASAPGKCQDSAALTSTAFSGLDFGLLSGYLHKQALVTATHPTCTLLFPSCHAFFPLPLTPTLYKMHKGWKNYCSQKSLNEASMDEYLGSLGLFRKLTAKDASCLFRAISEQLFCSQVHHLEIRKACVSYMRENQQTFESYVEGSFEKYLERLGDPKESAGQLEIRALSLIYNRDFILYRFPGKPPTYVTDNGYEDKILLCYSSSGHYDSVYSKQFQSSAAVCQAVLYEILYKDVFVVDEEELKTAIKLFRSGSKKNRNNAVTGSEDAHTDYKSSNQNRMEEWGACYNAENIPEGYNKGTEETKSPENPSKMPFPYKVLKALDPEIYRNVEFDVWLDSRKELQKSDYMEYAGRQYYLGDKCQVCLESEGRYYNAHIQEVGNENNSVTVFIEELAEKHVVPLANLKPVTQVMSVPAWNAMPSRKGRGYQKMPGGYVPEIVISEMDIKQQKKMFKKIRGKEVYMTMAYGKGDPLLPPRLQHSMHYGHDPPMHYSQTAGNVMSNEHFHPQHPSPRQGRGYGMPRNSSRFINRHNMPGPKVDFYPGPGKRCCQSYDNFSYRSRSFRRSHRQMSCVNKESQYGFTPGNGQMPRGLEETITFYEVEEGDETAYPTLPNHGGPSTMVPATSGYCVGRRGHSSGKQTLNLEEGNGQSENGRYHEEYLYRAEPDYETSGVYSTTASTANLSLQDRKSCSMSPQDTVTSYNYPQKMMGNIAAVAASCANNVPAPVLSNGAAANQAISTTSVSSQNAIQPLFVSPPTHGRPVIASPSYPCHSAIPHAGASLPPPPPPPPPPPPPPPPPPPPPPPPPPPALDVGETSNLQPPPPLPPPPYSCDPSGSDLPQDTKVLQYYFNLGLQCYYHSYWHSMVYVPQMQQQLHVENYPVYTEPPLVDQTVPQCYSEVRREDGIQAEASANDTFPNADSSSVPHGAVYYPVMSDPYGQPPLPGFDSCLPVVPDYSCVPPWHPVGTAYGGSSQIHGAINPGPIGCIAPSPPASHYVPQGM
Outline: (§1)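 Average log2 ratios of fragment over vehicle were obtained by unpaired t-test from global-median-normalised Spectronaut label-free quantities. Proteins with ≥2 unique peptides were included. HEK293T lysate (495 µg per sample) was treated in triplicate with fragment at 200 µM or vehicle for 3 h, then with Biotin-Ahx-Ub-VS at 0.5 µM final for 1 h, and labelled DUBs were NeutrAvidin-enriched and run by diaPASEF LC-MS/MS.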

ATXN3 = ATXN3 (UniProt P54252)
Chain of ATXN3 (P54252 whole entry): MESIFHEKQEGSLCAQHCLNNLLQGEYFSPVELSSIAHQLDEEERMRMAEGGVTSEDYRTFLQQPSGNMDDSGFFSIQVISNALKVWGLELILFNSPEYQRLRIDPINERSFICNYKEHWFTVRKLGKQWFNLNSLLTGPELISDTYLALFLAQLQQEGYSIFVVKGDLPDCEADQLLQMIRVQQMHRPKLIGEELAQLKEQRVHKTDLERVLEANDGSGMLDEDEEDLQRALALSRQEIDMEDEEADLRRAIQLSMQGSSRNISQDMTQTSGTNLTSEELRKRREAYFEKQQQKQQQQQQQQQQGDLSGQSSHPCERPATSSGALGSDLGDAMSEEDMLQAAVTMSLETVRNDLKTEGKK
Outline: as §1

BAP1 = target: T2, BAP1 (UniProt Q92560)
T2 sequence (whole entry): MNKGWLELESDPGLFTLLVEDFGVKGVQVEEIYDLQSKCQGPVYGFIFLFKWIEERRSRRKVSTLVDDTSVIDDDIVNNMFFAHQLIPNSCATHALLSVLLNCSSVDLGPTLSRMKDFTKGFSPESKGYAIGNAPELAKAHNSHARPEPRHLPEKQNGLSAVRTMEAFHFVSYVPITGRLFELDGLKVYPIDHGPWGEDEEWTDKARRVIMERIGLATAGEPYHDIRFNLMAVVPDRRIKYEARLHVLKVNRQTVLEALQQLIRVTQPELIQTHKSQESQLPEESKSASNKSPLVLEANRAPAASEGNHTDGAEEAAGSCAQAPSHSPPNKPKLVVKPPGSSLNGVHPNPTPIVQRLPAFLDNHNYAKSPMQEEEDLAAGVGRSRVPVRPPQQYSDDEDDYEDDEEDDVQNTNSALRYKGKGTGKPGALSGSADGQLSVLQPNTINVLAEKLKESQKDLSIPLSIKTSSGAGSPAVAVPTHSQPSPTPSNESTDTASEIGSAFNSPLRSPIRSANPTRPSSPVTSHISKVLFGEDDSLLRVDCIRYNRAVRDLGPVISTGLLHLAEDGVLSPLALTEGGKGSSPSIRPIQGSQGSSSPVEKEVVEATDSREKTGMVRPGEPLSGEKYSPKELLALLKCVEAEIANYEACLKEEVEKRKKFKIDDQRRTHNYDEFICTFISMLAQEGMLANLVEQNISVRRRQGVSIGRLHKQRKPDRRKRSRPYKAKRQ
Outline: as §1

EIF3F = EIF3F (UniProt O00303)
Chain of EIF3F (O00303 whole entry): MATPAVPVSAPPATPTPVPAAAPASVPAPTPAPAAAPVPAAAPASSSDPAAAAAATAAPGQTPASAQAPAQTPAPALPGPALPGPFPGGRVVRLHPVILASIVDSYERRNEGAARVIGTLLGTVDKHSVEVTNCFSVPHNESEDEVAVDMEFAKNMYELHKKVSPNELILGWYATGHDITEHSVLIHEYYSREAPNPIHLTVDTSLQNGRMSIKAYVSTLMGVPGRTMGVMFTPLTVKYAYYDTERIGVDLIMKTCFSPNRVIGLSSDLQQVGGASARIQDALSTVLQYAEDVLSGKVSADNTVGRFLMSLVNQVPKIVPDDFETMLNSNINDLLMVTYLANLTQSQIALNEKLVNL
Outline: as §1

EIF3H = EIF3H (UniProt O15372)
Chain of EIF3H (O15372 whole entry): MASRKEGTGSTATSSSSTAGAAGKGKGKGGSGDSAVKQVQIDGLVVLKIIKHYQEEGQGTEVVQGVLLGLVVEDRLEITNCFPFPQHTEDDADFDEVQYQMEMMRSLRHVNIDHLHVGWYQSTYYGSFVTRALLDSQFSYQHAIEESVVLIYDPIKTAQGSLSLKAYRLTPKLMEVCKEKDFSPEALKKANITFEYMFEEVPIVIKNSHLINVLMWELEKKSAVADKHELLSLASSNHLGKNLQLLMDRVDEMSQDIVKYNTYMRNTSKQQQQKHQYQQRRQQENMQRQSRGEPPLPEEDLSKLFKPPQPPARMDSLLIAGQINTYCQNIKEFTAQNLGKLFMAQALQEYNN
Outline: as §1

FAM105A = target: T3, FAM105A (UniProt Q9NUU6)
T3 sequence (whole entry): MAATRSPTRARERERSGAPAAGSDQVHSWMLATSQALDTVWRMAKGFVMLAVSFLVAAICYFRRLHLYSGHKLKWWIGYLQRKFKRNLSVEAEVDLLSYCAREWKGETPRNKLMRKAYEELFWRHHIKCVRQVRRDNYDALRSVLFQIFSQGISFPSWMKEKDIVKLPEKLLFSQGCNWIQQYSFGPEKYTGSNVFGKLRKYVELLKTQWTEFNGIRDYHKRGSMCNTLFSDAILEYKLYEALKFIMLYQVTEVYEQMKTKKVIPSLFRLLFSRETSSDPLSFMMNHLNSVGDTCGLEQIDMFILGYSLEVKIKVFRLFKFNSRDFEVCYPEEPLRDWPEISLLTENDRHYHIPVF
Outline: as §1

OTUB1 = OTUB1 (UniProt Q96FW1)
Chain of OTUB1 (Q96FW1 whole entry): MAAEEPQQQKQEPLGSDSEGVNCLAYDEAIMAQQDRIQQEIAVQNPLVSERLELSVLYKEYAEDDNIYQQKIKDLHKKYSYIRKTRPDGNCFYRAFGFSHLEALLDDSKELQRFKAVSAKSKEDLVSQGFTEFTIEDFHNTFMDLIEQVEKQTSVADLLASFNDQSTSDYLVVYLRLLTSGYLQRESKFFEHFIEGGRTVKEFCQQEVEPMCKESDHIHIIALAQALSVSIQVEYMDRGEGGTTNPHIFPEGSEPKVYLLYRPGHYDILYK
Outline: as §1

OTUD4 = target: T4, OTUD4 (UniProt Q01804)
T4 sequence (whole entry): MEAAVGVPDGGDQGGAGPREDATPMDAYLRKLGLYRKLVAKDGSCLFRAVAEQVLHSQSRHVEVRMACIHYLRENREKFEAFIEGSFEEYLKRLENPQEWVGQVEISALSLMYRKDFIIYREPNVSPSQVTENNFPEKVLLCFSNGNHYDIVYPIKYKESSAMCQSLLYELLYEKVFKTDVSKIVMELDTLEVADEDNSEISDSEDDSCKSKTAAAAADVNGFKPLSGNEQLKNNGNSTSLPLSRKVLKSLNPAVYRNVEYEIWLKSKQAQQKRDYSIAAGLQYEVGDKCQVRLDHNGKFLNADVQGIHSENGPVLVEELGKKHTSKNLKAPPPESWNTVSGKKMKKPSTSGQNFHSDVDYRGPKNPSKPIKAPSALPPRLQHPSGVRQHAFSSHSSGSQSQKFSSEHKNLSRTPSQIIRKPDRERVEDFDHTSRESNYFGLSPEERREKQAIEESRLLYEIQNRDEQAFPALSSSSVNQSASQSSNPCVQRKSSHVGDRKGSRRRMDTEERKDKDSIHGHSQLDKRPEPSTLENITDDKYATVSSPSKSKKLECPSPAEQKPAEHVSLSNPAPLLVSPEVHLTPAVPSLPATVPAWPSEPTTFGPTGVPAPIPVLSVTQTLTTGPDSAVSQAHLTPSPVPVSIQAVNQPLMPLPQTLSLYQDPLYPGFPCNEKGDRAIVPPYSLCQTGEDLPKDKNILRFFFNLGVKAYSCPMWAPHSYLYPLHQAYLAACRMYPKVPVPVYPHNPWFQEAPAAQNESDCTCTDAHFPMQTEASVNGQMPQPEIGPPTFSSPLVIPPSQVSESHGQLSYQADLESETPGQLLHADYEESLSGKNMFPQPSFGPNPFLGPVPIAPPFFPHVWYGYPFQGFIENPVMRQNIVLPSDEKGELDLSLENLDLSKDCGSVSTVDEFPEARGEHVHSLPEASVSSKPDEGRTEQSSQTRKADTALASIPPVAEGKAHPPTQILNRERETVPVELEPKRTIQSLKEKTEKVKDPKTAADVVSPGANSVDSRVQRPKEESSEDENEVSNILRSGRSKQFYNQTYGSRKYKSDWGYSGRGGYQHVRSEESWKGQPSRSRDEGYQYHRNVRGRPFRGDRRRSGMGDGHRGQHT
Outline: as §1

OTUD5 = target: T5, OTUD5 (UniProt Q96G74)
T5 sequence (whole entry): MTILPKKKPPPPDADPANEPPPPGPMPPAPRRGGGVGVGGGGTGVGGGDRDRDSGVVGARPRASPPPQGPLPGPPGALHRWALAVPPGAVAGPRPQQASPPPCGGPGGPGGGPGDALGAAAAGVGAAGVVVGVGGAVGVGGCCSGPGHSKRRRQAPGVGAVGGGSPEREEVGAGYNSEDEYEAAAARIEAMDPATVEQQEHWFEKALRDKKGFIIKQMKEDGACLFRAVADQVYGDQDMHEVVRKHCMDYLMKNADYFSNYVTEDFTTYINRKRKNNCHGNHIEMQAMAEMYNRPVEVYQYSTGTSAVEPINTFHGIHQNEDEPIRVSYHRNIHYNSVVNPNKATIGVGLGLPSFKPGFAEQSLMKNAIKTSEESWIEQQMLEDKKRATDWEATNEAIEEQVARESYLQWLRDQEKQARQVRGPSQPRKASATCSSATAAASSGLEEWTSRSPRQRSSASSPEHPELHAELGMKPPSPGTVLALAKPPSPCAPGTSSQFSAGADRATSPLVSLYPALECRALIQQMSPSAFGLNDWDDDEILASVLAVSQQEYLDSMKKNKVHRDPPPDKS
Outline: as §1

Measured: log2 ratio of Biotin-Ahx-Ub-VS probe labelling

Cc1ccccc1OCC(=O)N1CCN(C(=O)CCl)CC1
inactive: ALG13 -0.255 | ATXN3 -0.894 | BAP1 -0.74 | EIF3F -0.317 | EIF3H 0.19 | FAM105A 0.252 | OTUB1 -0.249 | OTUD4 0.0744 | OTUD5 -0.161
